Measurements taken from PubChem BioAssay AID1159580 (chemical genetic matrix, 2015).
The campaign covered roughly 5,500 compounds. About 2,000 (36%) were called active. Another 18% or so got no clear call; they are omitted. Cut-off read from the data, not from the text of the source: active = normalized growth mostly below about 0.91 (no sharp cut-off); inconclusive = no clear call, values can overlap the other calls; inactive = mostly above about 0.92. The list shows a part of the results.

Assay: chemical genetic growth profiling, strain panel (AID 1159580);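 note: tested at 20 µM; growth read once vehicle control cultures reached saturation at 30 °C; 1 = growth at the plate median or of vehicle wells; lower values mean less growth of the strain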
Settings: growth OD
[1] = S. cerevisiae deletion strains, locus YHR030C, strain SLT2, stronger effect = lower value
[2] = S. cerevisiae deletion strains, locus YHR079C, strain IRE1, stronger effect = lower value
[3] = S. cerevisiae deletion strains, locus YJL095W, strain BCK1, stronger effect = lower value
[4] = S. cerevisiae deletion strains, locus YJR066W, strain TOR1, stronger effect = lower value
[5] = S. cerevisiae deletion strains, locus YLR113W, strain HOG1, stronger effect = lower value
[6] = S. cerevisiae deletion strains, locus YNL183C, strain NPR1, stronger effect = lower value
[7] = S. cerevisiae deletion strains, locus YOR231W, strain MKK1, stronger effect = lower value
[8] = S. cerevisiae deletion strains, locus YPL256C, strain CLN2, stronger effect = lower value
[9] = S. cerevisiae deletion strains, locus YDL101C, strain DUN1, stronger effect = lower value
[10] = S. cerevisiae deletion strains, locus YOR061W, strain CKA2, stronger effect = lower value

Measured: normalized growth

CN[C@H]1C[C@@H](N)[C@H](O)[C@@H](O[C@@H]2O[C@H](CO)[C@@H]3OC4(O[C@@H]3[C@@H]2O)O[C@H](C(N)CO)[C@H](O)[C@H](O)[C@H]4O)[C@@H]1O (some centres not stated)
inactive: [1] 1.05 | [2] 1.05 | [3] 1.05 | [4] 0.982 | [5] 1.02 | [6] 0.969 | [7] 1.03 | [8] 1.03

Nc1nc2ncc(C(=O)O)nc2c(=O)[nH]1
inactive: S. cerevisiae deletion strains, locus YAL013W, strain DEP1, stronger effect = lower value 1.01 | S. cerevisiae deletion strains, locus YBR021W, strain FUR4, stronger effect = lower value 1 | S. cerevisiae deletion strains, locus YBR229C, strain ROT2, stronger effect = lower value 1.01 | S. cerevisiae deletion strains, locus YCL029C, strain bik1, stronger effect = lower value 1.03 | S. cerevisiae deletion strains, locus YDL035C, strain GPR1, stronger effect = lower value 1 | S. cerevisiae deletion strains, locus YDL074C, strain BRE1, stronger effect = lower value 1.01 | [9] 1.01 | S. cerevisiae deletion strains, locus YDL134C, strain PPH21, stronger effect = lower value 1.01 | S. cerevisiae deletion strains, locus YDL185W, strain tfp1, stronger effect = lower value 1.04 | S. cerevisiae deletion strains, locus YDL192W, strain arf1, stronger effect = lower value 1.03 | S. cerevisiae deletion strains, locus YDR101C, strain arx1, stronger effect = lower value 1.03 | S. cerevisiae deletion strains, locus YDR162C, strain NBP2, stronger effect = lower value 1.03 | S. cerevisiae deletion strains, locus YDR318W, strain mcm21, stronger effect = lower value 1.02 | S. cerevisiae deletion strains, locus YDR388W, stronger effect = lower value 1.02 | S. cerevisiae deletion strains, locus YDR502C, strain sam2, stronger effect = lower value 1.04 | S. cerevisiae deletion strains, locus YEL061C, strain CIN8, stronger effect = lower value 1.01 | S. cerevisiae deletion strains, locus YER110C, stronger effect = lower value 1.05 | S. cerevisiae deletion strains, locus YER155C, strain BEM2, stronger effect = lower value 1.01 | S. cerevisiae deletion strains, locus YER167W, strain BCK2, stronger effect = lower value 1.01 | S. cerevisiae deletion strains, locus YGL078C, strain dbp3, stronger effect = lower value 1.03 | S. cerevisiae deletion strains, locus YGL086W, strain mad1, stronger effect = lower value 1 | S. cerevisiae deletion strains, locus YGL248W, strain PDE1, stronger effect = lower value 1.02 | S. cerevisiae deletion strains, locus YGR078C, strain PAC10, stronger effect = lower value 1.01 | S. cerevisiae deletion strains, locus YGR135W, strain pre9, stronger effect = lower value 1.01 | S. cerevisiae deletion strains, locus YGR252W, strain gcn5, stronger effect = lower value 1.07 | [1] 1.01 | S. cerevisiae deletion strains, locus YHR079C, strain IRE1 (second series), stronger effect = lower value 1.05 | S. cerevisiae deletion strains, locus YHR094C, strain hxt1, stronger effect = lower value 1.04 | S. cerevisiae deletion strains, locus YHR129C, strain ARP1, stronger effect = lower value 1.01 | S. cerevisiae deletion strains, locus YHR200W, strain rpn10, stronger effect = lower value 1 | S. cerevisiae deletion strains, locus YIL066C, strain RNR3, stronger effect = lower value 1.02 | S. cerevisiae deletion strains, locus YIL073C, strain SPO22, stronger effect = lower value 1.1 | S. cerevisiae deletion strains, locus YIL125W, strain kgd1, stronger effect = lower value 1.03 | S. cerevisiae deletion strains, locus YIR030C, strain dcg1, stronger effect = lower value 1.04 | [3] 1.01 | S. cerevisiae deletion strains, locus YJL134W, strain LCB3, stronger effect = lower value 1.01 | S. cerevisiae deletion strains, locus YJL168C, strain set2, stronger effect = lower value 1.05 | S. cerevisiae deletion strains, locus YJL187C, strain SWE1 (second series), stronger effect = lower value 1.01 | S. cerevisiae deletion strains, locus YJR043C, strain POL32, stronger effect = lower value 0.997 | S. cerevisiae deletion strains, locus YKL009W, strain mrt4, stronger effect = lower value 1.02 | S. cerevisiae deletion strains, locus YKL068W, stronger effect = lower value 1.03 | S. cerevisiae deletion strains, locus YKL085W, strain MDH1 (second series), stronger effect = lower value 1.01 | S. cerevisiae deletion strains, locus YKL085W, strain MDH1, stronger effect = lower value 1.01 | S. cerevisiae deletion strains, locus YKR001C, strain vps1, stronger effect = lower value 1.02 | S. cerevisiae deletion strains, locus YLR039C, strain RIC1, stronger effect = lower value 1.03 | S. cerevisiae deletion strains, locus YLR058C, strain SHM2, stronger effect = lower value 1.01 | S. cerevisiae deletion strains, locus YLR102C, strain apc9, stronger effect = lower value 1.04 | S. cerevisiae deletion strains, locus YLR262C, strain YPT6, stronger effect = lower value 1.03 | S. cerevisiae deletion strains, locus YLR268W, strain sec22, stronger effect = lower value 1.04 | S. cerevisiae deletion strains, locus YLR330W, strain CHS5, stronger effect = lower value 1.01 | S. cerevisiae deletion strains, locus YLR342W, strain FKS1 (second series), stronger effect = lower value 0.998 | S. cerevisiae deletion strains, locus YLR371W, strain rom2, stronger effect = lower value 1.06 | S. cerevisiae deletion strains, locus YLR418C, strain cdc73, stronger effect = lower value 1.03 | S. cerevisiae deletion strains, locus YML016C, strain PPZ1, stronger effect = lower value 1.01 | S. cerevisiae deletion strains, locus YML032C, strain rad52, stronger effect = lower value 1.02 | S. cerevisiae deletion strains, locus YML124C, strain tub3, stronger effect = lower value 1.02 | S. cerevisiae deletion strains, locus YMR078C, strain ctf18, stronger effect = lower value 1.05 | S. cerevisiae deletion strains, locus YMR223W, strain ubp8, stronger effect = lower value 1.03 | S. cerevisiae deletion strains, locus YMR307W, strain GAS1, stronger effect = lower value 1.01 | S. cerevisiae deletion strains, locus YNL067W, strain RPL9B, stronger effect = lower value 1.01 | S. cerevisiae deletion strains, locus YNL153C, strain GIM3, stronger effect = lower value 1.01 | S. cerevisiae deletion strains, locus YNL233W, strain BNI4, stronger effect = lower value 1 | S. cerevisiae deletion strains, locus YNL250W, strain rad50, stronger effect = lower value 1.03 | S. cerevisiae deletion strains, locus YNL271C, strain bni1, stronger effect = lower value 1.03 | S. cerevisiae deletion strains, locus YNL298W, strain CLA4, stronger effect = lower value 1.04 | S. cerevisiae deletion strains, locus YNL307C, strain MCK1, stronger effect = lower value 1.06 | S. cerevisiae deletion strains, locus YNL322C, strain KRE1, stronger effect = lower value 1.01 | S. cerevisiae deletion strains, locus YNR052C, strain pop2, stronger effect = lower value 1.03 | S. cerevisiae deletion strains, locus YOL012C, strain htz1 1.02 | S. cerevisiae deletion strains, locus YOL147C, strain pex11, stronger effect = lower value 1.04 | [10] 1.02 | S. cerevisiae deletion strains, locus YOR069W, strain VPS5, stronger effect = lower value 1.01 | S. cerevisiae deletion strains, locus YOR136W, strain idh2, stronger effect = lower value 1.04 | S. cerevisiae deletion strains, locus YOR144C, strain elg1, stronger effect = lower value 1.03 | S. cerevisiae deletion strains, locus YOR184W, strain ser1, stronger effect = lower value 1.04 | S. cerevisiae deletion strains, locus YOR316C, strain cot1, stronger effect = lower value 1.06 | S. cerevisiae deletion strains, locus YPL055C, strain LGE1, stronger effect = lower value 1.01 | S. cerevisiae deletion strains, locus YPR119W, strain clb2, stronger effect = lower value 1.03 | S. cerevisiae deletion strains, locus YPR141C, strain kar3, stronger effect = lower value 1.02 | S. cerevisiae deletion strains, locus YPR163C, strain tif3, stronger effect = lower value 1.05 | S. cerevisiae deletion strains, locus YPR167C, strain met16, stronger effect = lower value 1.06 | S. cerevisiae deletion strains, strain wtn01, stronger effect = lower value 1.02 | S. cerevisiae strains, strain wild type, stronger effect = lower value 1.01

COC(=O)C1=C(C)NC(C)=C(C(=O)OC)C1c1ccc(Cl)cc1Cl
inactive: S. cerevisiae deletion strains, locus YAR019C, strain CDC15, stronger effect = lower value 0.973 | S. cerevisiae deletion strains, locus YBL105C, strain PKC1, stronger effect = lower value 0.976 | S. cerevisiae deletion strains, locus YBR135W, strain CKS1, stronger effect = lower value 0.971 | S. cerevisiae deletion strains, locus YBR136W, strain MEC1, stronger effect = lower value 0.976 | S. cerevisiae deletion strains, locus YBR160W, strain CDC28, stronger effect = lower value 0.981 | S. cerevisiae deletion strains, locus YDL017W, strain CDC7, stronger effect = lower value 0.979 | S. cerevisiae deletion strains, locus YDL028C, strain MPS1, stronger effect = lower value 0.977 | [9] 0.973 | S. cerevisiae deletion strains, locus YDL108W, strain KIN28, stronger effect = lower value 0.967 | S. cerevisiae deletion strains, locus YDL132W, strain cdc53, stronger effect = lower value 0.967 | S. cerevisiae deletion strains, locus YDL214C, strain PRR2, stronger effect = lower value 0.917 | S. cerevisiae deletion strains, locus YDR052C, strain DBF4, stronger effect = lower value 0.986 | S. cerevisiae deletion strains, locus YDR054C, strain cdc34, stronger effect = lower value 0.967 | S. cerevisiae deletion strains, locus YDR226W, strain ADK1, stronger effect = lower value 0.972 | S. cerevisiae deletion strains, locus YDR477W, strain SNF1, stronger effect = lower value 0.909 | S. cerevisiae deletion strains, locus YER123W, strain YCK3, stronger effect = lower value 0.887 | S. cerevisiae deletion strains, locus YER133W, strain GLC7, stronger effect = lower value 0.889 | S. cerevisiae deletion strains, locus YFL009W, strain cdc4, stronger effect = lower value 0.968 | S. cerevisiae deletion strains, locus YFL029C, strain CAK1, stronger effect = lower value 0.969 | S. cerevisiae deletion strains, locus YFR003C, strain YPI1, stronger effect = lower value 0.98 | S. cerevisiae deletion strains, locus YFR019W, strain FAB1, stronger effect = lower value 0.949 | S. cerevisiae deletion strains, locus YFR028C, strain CDC14, stronger effect = lower value 0.974 | S. cerevisiae deletion strains, locus YGR040W, strain KSS1, stronger effect = lower value 0.914 | S. cerevisiae deletion strains, locus YGR052W, strain FMP48, stronger effect = lower value 0.989 | S. cerevisiae deletion strains, locus YGR092W, strain DBF2, stronger effect = lower value 0.88 | [1] 0.99 | [2] 0.963 | S. cerevisiae deletion strains, locus YHR082C, strain KSP1, stronger effect = lower value 0.97 | S. cerevisiae deletion strains, locus YHR205W, strain SCH9, stronger effect = lower value 0.943 | S. cerevisiae deletion strains, locus YIL147C, strain SLN1, stronger effect = lower value 0.961 | [3] 0.961 | S. cerevisiae deletion strains, locus YJL128C, strain PBS2, stronger effect = lower value 0.98 | S. cerevisiae deletion strains, locus YJL157C, strain FAR1, stronger effect = lower value 0.928 | S. cerevisiae deletion strains, locus YJR016C, strain ILV3, stronger effect = lower value 0.972 | S. cerevisiae deletion strains, locus YJR066W, strain TOR1 (second series), stronger effect = lower value 0.908 | [4] 0.999 | S. cerevisiae deletion strains, locus YKL048C, strain ELM1, stronger effect = lower value 0.949 | S. cerevisiae deletion strains, locus YKL067W, strain YNK1, stronger effect = lower value 0.947 | S. cerevisiae deletion strains, locus YKL101W, strain HSL1, stronger effect = lower value 0.936 | S. cerevisiae deletion strains, locus YKL193C, strain SDS22, stronger effect = lower value 0.978 | S. cerevisiae deletion strains, locus YKL203C, strain TOR2, stronger effect = lower value 0.975 | [5] 0.912 | S. cerevisiae deletion strains, locus YLR133W, strain CKI1, stronger effect = lower value 0.956 | S. cerevisiae deletion strains, locus YLR403W, strain SFP1, stronger effect = lower value 0.88 | S. cerevisiae deletion strains, locus YML070W, strain DAK1, stronger effect = lower value 0.911 | S. cerevisiae deletion strains, locus YMR001C, strain CDC5, stronger effect = lower value 0.972 | S. cerevisiae deletion strains, locus YMR205C, strain PFK2 (second series), stronger effect = lower value 0.956 | S. cerevisiae deletion strains, locus YMR277W, strain FCP1, stronger effect = lower value 0.978 | S. cerevisiae deletion strains, locus YNL006W, strain LST8, stronger effect = lower value 0.973 | S. cerevisiae deletion strains, locus YNL020C, strain ARK1, stronger effect = lower value 0.94 | S. cerevisiae deletion strains, locus YNL161W, strain CBK1, stronger effect = lower value 0.987 | [6] 0.985 | S. cerevisiae deletion strains, locus YNL207W, strain RIO2, stronger effect = lower value 0.973 | S. cerevisiae deletion strains, locus YNL222W, strain SSU72, stronger effect = lower value 0.973 | S. cerevisiae deletion strains, locus YNL307C, strain MCK1 (second series), stronger effect = lower value 0.947 | S. cerevisiae deletion strains, locus YOL078W, strain AVO1, stronger effect = lower value 0.991 | S. cerevisiae deletion strains, locus YOL136C, strain PFK27, stronger effect = lower value 0.918 | [10] 0.93 | S. cerevisiae deletion strains, locus YOR119C, strain RIO1, stronger effect = lower value 0.945 | [7] 0.933 | S. cerevisiae deletion strains, locus YOR329C, strain SCD5, stronger effect = lower value 0.984 | S. cerevisiae deletion strains, locus YPL031C, strain PHO85, stronger effect = lower value 0.884 | S. cerevisiae deletion strains, locus YPL153C, strain RAD53, stronger effect = lower value 0.866 | S. cerevisiae deletion strains, locus YPL204W, strain HRR25, stronger effect = lower value 0.898 | S. cerevisiae deletion strains, locus YPL209C, strain IPL1, stronger effect = lower value 0.985 | [8] 0.971 | S. cerevisiae deletion strains, locus YPR025C, strain CCL1, stronger effect = lower value 0.979 | S. cerevisiae deletion strains, locus YPR106W, strain ISR1, stronger effect = lower value 0.975 | S. cerevisiae deletion strains, locus YPR111W, strain DBF20, stronger effect = lower value 0.975 | S. cerevisiae deletion strains, strain NNK1, stronger effect = lower value 0.977 | S. cerevisiae deletion strains, strain TSCII, stronger effect = lower value 0.968
